According to PubChem BioAssay (NCI):
About 83,000 compounds went through this panel and 20% of them were active in at least one assay; those are over-represented in the sample as a whole.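 Step 1: grow cells in 96-well plates. Step 2: add test compound at a single concentration. Step 3: incubate 48 h. Step 4: record percent growth.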 Active and inactive are the calls of the source. The calls were made as follows: active = growth percent below 10; inactive = the rest.

Legend:
Assay in all cases: NCI-60 one-dose screen, 48 h (100 = growth as untreated, 0 = no growth, -100 = all killed)
Details in all cases: 10 µM unless noted
[1] = test system: RPMI-8226 leukemia
[2] = test system: OVCAR-8 ovarian
[3] = test system: OVCAR-5 ovarian
[4] = test system: OVCAR-4 ovarian
[5] = test system: SK-OV-3 ovarian
[6] = test system: IGROV1 ovarian
[7] = test system: OVCAR-3 ovarian
[8] = test system: HS 578T breast
[9] = test system: NCI/ADR-RES ovarian
[10] = test system: T-47D breast

Measured: growth

O=C(Nc1nc(-c2ccccc2)cs1)c1cc(-c2ccc(Br)cc2)nc2ccccc12
inactive: [1] 39.9% | [2] 57.1% | [3] 81.7% | [4] 57.6% | [5] 51.6% | [6] 59.4% | [7] 63.4% | [8] 62.1% | [9] 58.5% | [10] 21.7%

O=C1[C@@H](OS(=O)(=O)CC(F)(F)F)[C@H](c2ccc(F)cn2)N1c1cc2c3ccccc3ccc2c2ccccc12
inactive: [1] 25.1% | [2] 78.6% | [3] 104% | [4] 86.3% | [5] 95.8% | [6] 70% | [7] 49.3% | [8] 68.3% | [9] 72.2% | [10] 84.9%

C#C[C@@]1(O)[C@@H](CO)O[C@@H](n2cc(Cl)c3c(N)ncnc32)[C@@H]1O
inactive: [3] 16.1%
active: [1] -5.63% | [2] -23% | [4] -4.32% | [5] -10.3% | [6] -17.5% | [7] -10.1% | [8] 5.45% | [9] -1.89% | [10] -12.9%

COc1ccc(/C=C(/C(=O)N2CCCC2)c2cc(OC)c(OC)c(OC)c2)cc1
active: [1] 8.53% | [7] 5.36%
inactive: [2] 40% | [3] 63.1% | [4] 68.9% | [5] 22.3% | [6] 49.9% | [8] 27.8% | [9] 22% | [10] 42.4%

COc1ccc2c(c1)Oc1nc(N)c(C#N)c(N)c1C2Sc1ccc(O)cc1 (stereo not given)
inactive: [1] 53.4% | [2] 102% | [3] 118% | [4] 88.8% | [5] 104% | [6] 62% | [7] 79.7% | [8] 109% | [9] 106% | [10] 50.7%

O=C(/C(=C/c1ccc([N+](=O)[O-])cc1)SCc1ccc(F)cc1)c1ccc(Cl)cc1
active: [1] -16%
inactive: [2] 66.2% | [3] 95% | [4] 57.8% | [5] 74.8% | [6] 53.8% | [7] 70.5% | [8] 27.1% | [9] 53% | [10] 49.3%

CCC1S/C(=N\N=C(/C)c2ccc[nH]2)N(c2ccccc2)C1=O (stereo not given)
inactive: [1] 57.5% | [2] 90.2% | [3] 99.3% | [4] 104% | [5] 123% | [7] 89.7% | [8] 124% | [9] 85.2% | [10] 122%
active: [6] -48.7%

CC(=O)O[C@@H]1C[C@]2(C)[C@H]3[C@H](O)C[C@@H]4C5=CC(C)(C)CC[C@]5(C)CC[C@@]4(C)[C@]3(C)CC[C@H]2C(C)(C)[C@H]1O
inactive: [1] 124% | [2] 104% | [3] 106% | [4] 106% | [5] 107% | [6] 106% | [7] 101% | [8] 99.1% | [9] 104% | [10] 82.3%

O=C1CC(c2ccc(O)c(O)c2)Oc2cc(O)c([C@@H]3O[C@H](CO)[C@@H](O)[C@H](O)[C@H]3O)c(O)c21 (stereo not given in full)
inactive: [1] 99.3% | [2] 101% | [3] 98.7% | [4] 101% | [5] 103% | [6] 109% | [7] 104% | [8] 105% | [9] 110% | [10] 95.8%

C=C1C(=O)O[C@H]2[C@H]1CC/C(COC(=O)/C=C/c1cccnc1)=C\CC[C@@]1(C)O[C@@H]21
inactive: [2] 40.6% | [3] 59.1% | [4] 32.4% | [5] 80.2% | [6] 36.7% | [8] 62.8% | [9] 54.5% | [10] 23%
active: [1] 2.83% | [7] -6.31%

O=C1Nc2ccccc2C12C=C(c1ccccc1)Nc1c2c(-c2ccccc2)nn1-c1ccccc1 (stereo not given)
inactive: [1] 40.8% | [2] 46.6% | [3] 73% | [4] 78% | [5] 87% | [6] 67.9% | [7] 70.3% | [8] 78.9% | [9] 66.2% | [10] 61.7%

Cc1c(Cl)cccc1NC(=O)c1sc2nc3c(cc2c1N)COCC3
active: [9] 6.51%
inactive: [1] 30.3% | [2] 33.6% | [3] 55.3% | [4] 60.9% | [5] 26.5% | [6] 45.8% | [7] 17.8% | [8] 40.1% | [10] 32.4%

COc1cc(/C=C/C(=O)c2cccs2)ccc1OCc1ccc(Cl)nc1
inactive: [1] 17.5% | [2] 80.2% | [3] 88.9% | [4] 101% | [5] 105% | [6] 76.8% | [7] 67.9% | [8] 104% | [9] 69.6% | [10] 77.1%

O=[N+]([O-])c1cccc(CN(Cc2cccc([N+](=O)[O-])c2O)c2ccccc2)c1O
inactive: [1] 59.8% | [2] 83.2% | [3] 76.5% | [4] 68% | [5] 86.4% | [6] 60.4% | [7] 88.9% | [8] 94.6% | [9] 76% | [10] 70.8%

CC(C)NS(=O)(=O)c1cccc(-c2ccc3c4c(n(CCCN(C)C)c(=O)c3c2)-c2ccccc2C4=O)c1
inactive: [1] 80.9% | [2] 76.4% | [3] 117% | [4] 101% | [5] 104% | [6] 90% | [7] 110% | [8] 99.8% | [9] 103% | [10] 97.1%

Cc1cc2ccccc2c[n+]1CC(=O)c1ccc(-c2ccccc2)cc1
active: [4] 9.69%
inactive: [1] 19.6% | [2] 43.8% | [3] 73.1% | [5] 64.1% | [6] 49.2% | [7] 31.9% | [8] 83.5% | [9] 101% | [10] 38.2%

COc1cc(-c2nn(-c3ccc(Br)cc3)cc2CO)ccc1O
inactive: [1] 84.6% | [2] 94.9% | [3] 101% | [4] 94.7% | [5] 105% | [6] 115% | [7] 103% | [8] 88.9% | [9] 99.3% | [10] 80.3%

COc1ccc(NC(=O)c2ccc(Nc3ncnc4[nH]c(C)c(C)c34)cc2)cc1
inactive: [1] 111% | [2] 98.9% | [3] 108% | [4] 126% | [5] 109% | [6] 110% | [7] 103% | [8] 113% | [9] 103% | [10] 89.2%

c1ccc(-c2n(Cc3ccc4ccccc4n3)cc[n+]2Cc2ccc3ccccc3c2)cc1
active: [1] -2.59% | [2] 3.17% | [5] -12.4% | [6] -15.4% | [7] 6.21% | [10] -14.7%
inactive: [3] 22% | [4] 14.3% | [8] 15.1% | [9] 96%

COc1ccc2[nH]c3nc4cnccc4cc3c2c1
inactive: [1] 101% | [2] 97% | [3] 128% | [4] 101% | [5] 95.3% | [6] 89.3% | [7] 104% | [8] 110% | [9] 104% | [10] 94.6%

CC1=C/C(=N\N=C2/C=C(C)CC(C)(C)C2)CC(C)(C)C1
inactive: [1] 102% | [2] 95.2% | [3] 107% | [4] 106% | [5] 97% | [6] 103% | [7] 112% | [8] 103% | [9] 104% | [10] 97.3%

N#Cc1ccc(C2C3=C(CCCC3=O)OC3=C2C(=O)c2ccccc2C3=O)cc1 (stereo not given)
inactive: [1] 54.7% | [3] 126% | [5] 97.7% | [6] 40% | [8] 90.8%
active: [2] 1.88% | [4] -2.83% | [7] -1.75% | [9] 6.19% | [10] 3.02%

CCOCc1cc(C(C)(C)C)ccc1O
inactive: [1] 106% | [2] 95.4% | [3] 105% | [4] 103% | [5] 97.8% | [6] 107% | [7] 115% | [8] 99.2% | [9] 103% | [10] 98.6%

CCOC(=O)c1c(-c2ccc(O)cc2)c(C#N)c2c(C#N)c(N)nn2c1N
inactive: [1] 38.7% | [2] 70.8% | [3] 89.3% | [4] 81% | [5] 75.5% | [6] 52.3% | [7] 66.3% | [8] 70.2% | [9] 95.9% | [10] 28.2%

COc1ccc(OCC(=O)OC(C)C)cc1
inactive: [1] 106% | [2] 105% | [3] 99.6% | [4] 101% | [5] 112% | [6] 103% | [7] 99.1% | [8] 100% | [9] 93.3% | [10] 101%
